Tests used:
U-2932 [1] = assay: growth inhibition by drug alone (1 - RLU/untreated control) (fraction); higher = stronger inhibition; details: 177Lu-lilotomab satetraxetan 0 ug/ml
Summary of the method: (§1)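 Growth inhibition was calculated from RealTime-Glo RLU against untreated no-drug wells. Values equal 1 − RLU/mean of 48 untreated no-drug wells per plate, read daily from day 3 after 1 h at 37°C. RIVA and U-2932 cells, with or without 18 h pretreatment by a radiolabelled anti-CD37 antibody conjugate (~600 MBq/mg; 0.5 µg/ml RIVA, 1 µg/ml U-2932), were washed and plated at 3,000 cells/well on compound-printed plates at 10/100 nM (RIVA) or 10/1,000 nM (U-2932).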

RIVA [2] = assay: as above; details: 177Lu-lilotomab satetraxetan 0 ug/ml
Summary of the method: as §1

U-2932 [3] = assay: growth inhibition by drug plus 177Lu-lilotomab satetraxetan (1 - RLU/untreated control) (fraction); higher = stronger inhibition; details: 177Lu-lilotomab satetraxetan 1 ug/ml
Summary of the method: as §1

RIVA [4] = assay: as above; details: 177Lu-lilotomab satetraxetan 0.5 ug/ml
Summary of the method: as §1

Row | Structure (SMILES) | growth inhibition by drug alone (U-2932 [1]; 10 nM, time (day): 3) | growth inhibition by drug alone (U-2932 [1]; 10 nM, time (day): 4) | growth inhibition by drug alone (U-2932 [1]; 10 nM, time (day): 5) | growth inhibition by drug alone (U-2932 [1]; 10 nM, time (day): 6) | growth inhibition by drug alone (U-2932 [1]; 1000 nM, time (day): 3) | growth inhibition by drug alone (U-2932 [1]; 1000 nM, time (day): 4) | growth inhibition by drug alone (U-2932 [1]; 1000 nM, time (day): 5) | growth inhibition by drug alone (U-2932 [1]; 1000 nM, time (day): 6) | growth inhibition by drug alone (RIVA [2]; 10 nM, time (day): 3) | growth inhibition by drug alone (RIVA [2]; 10 nM, time (day): 4) | growth inhibition by drug alone (RIVA [2]; 10 nM, time (day): 5) | growth inhibition by drug alone (RIVA [2]; 10 nM, time (day): 6) | growth inhibition by drug alone (RIVA [2]; 100 nM, time (day): 3) | growth inhibition by drug alone (RIVA [2]; 100 nM, time (day): 4) | growth inhibition by drug alone (RIVA [2]; 100 nM, time (day): 5) | growth inhibition by drug alone (RIVA [2]; 100 nM, time (day): 6) | growth inhibition by drug plus 177Lu-lilotomab satetraxetan (U-2932 [3]; 10 nM, time (day): 3) | growth inhibition by drug plus 177Lu-lilotomab satetraxetan (U-2932 [3]; 10 nM, time (day): 4) | growth inhibition by drug plus 177Lu-lilotomab satetraxetan (U-2932 [3]; 10 nM, time (day): 5) | growth inhibition by drug plus 177Lu-lilotomab satetraxetan (U-2932 [3]; 10 nM, time (day): 6) | growth inhibition by drug plus 177Lu-lilotomab satetraxetan (U-2932 [3]; 1000 nM, time (day): 3) | growth inhibition by drug plus 177Lu-lilotomab satetraxetan (U-2932 [3]; 1000 nM, time (day): 4) | growth inhibition by drug plus 177Lu-lilotomab satetraxetan (U-2932 [3]; 1000 nM, time (day): 5) | growth inhibition by drug plus 177Lu-lilotomab satetraxetan (U-2932 [3]; 1000 nM, time (day): 6) | growth inhibition by drug plus 177Lu-lilotomab satetraxetan (RIVA [4]; 10 nM, time (day): 3) | growth inhibition by drug plus 177Lu-lilotomab satetraxetan (RIVA [4]; 10 nM, time (day): 4) | growth inhibition by drug plus 177Lu-lilotomab satetraxetan (RIVA [4]; 10 nM, time (day): 5) | growth inhibition by drug plus 177Lu-lilotomab satetraxetan (RIVA [4]; 10 nM, time (day): 6) | growth inhibition by drug plus 177Lu-lilotomab satetraxetan (RIVA [4]; 100 nM, time (day): 3) | growth inhibition by drug plus 177Lu-lilotomab satetraxetan (RIVA [4]; 100 nM, time (day): 4) | growth inhibition by drug plus 177Lu-lilotomab satetraxetan (RIVA [4]; 100 nM, time (day): 5) | growth inhibition by drug plus 177Lu-lilotomab satetraxetan (RIVA [4]; 100 nM, time (day): 6)
1 | CNC(=O)c1cc(COc2nnc(Nc3ccc(Cl)cc3)c3ccoc23)ccn1 [Telatinib (BAY 57-9352)] | -0.0124 | 0.00544 | -0.0774 | -0.272 | -0.0825 | -0.0325 | -0.0739 | -0.229 | -0.0398 | -0.0876 | -0.128 | -0.281 | -0.214 | -0.207 | -0.212 | -0.315 | -0.0402 | -0.000867 | 0.00308 | 0.0503 | -0.145 | -0.0474 | -0.0515 | 0.00564 | 0.351 | 0.487 | 0.503 | 0.502 | 0.316 | 0.416 | 0.413 | 0.391
2 | O=C(NCCS(=O)(=O)c1ccc(C(F)(F)F)cn1)c1ccc(Cl)cc1 | -0.00204 | -0.0169 | -0.0367 | -0.101 | 0.00453 | 0.00465 | -0.0415 | 0.00213 | -0.0219 | -0.049 | -0.0699 | -0.142 | -0.409 | -0.334 | -0.354 | -0.458 | -0.0322 | 0.0392 | 0.0668 | 0.0664 | -0.0112 | 0.0515 | 0.0729 | 0.179 | 0.548 | 0.553 | 0.579 | 0.579 | 0.416 | 0.503 | 0.517 | 0.521
3 | CC[C@H](Nc1ncnc2[nH]cnc12)c1nc2cccc(F)c2c(=O)n1-c1ccccc1 | -0.00827 | -0.000402 | -0.0211 | 0.0544 | 0.567 | 0.374 | 0.289 | 0.263 | -0.102 | -0.203 | -0.182 | -0.255 | 0.424 | 0.204 | 0.175 | 0.0639 | -0.0906 | -0.0707 | -0.0592 | 0.0112 | 0.507 | 0.287 | 0.217 | 0.234 | 0.367 | 0.448 | 0.484 | 0.5 | 0.575 | 0.541 | 0.554 | 0.546
4 | CN(C)Cc1c(C(=O)NCCOc2ccc(C(=O)NO)cc2)oc2ccccc12 | 0.0311 | 0.0492 | 0.0509 | -0.0158 | 0.972 | 0.985 | 0.987 | 0.988 | -0.0928 | -0.0394 | -0.0793 | -0.251 | 0.392 | 0.295 | 0.256 | 0.158 | 0.0477 | 0.0589 | 0.111 | 0.194 | 0.988 | 0.989 | 0.99 | 0.991 | 0.524 | 0.628 | 0.645 | 0.659 | 0.926 | 0.925 | 0.931 | 0.938
